Screen size: about 5,500 compounds; about 2,000 (36%) were called active. Not shown: some 18% with an inconclusive outcome. No stated cut-off is given here; in the data, active means normalized growth mostly below about 0.91 (no sharp cut-off); inconclusive means no clear call, values can overlap the other calls; inactive means mostly above about 0.92. Some of the results follow.
Assay: chemical genetic growth profiling, strain panel (AID 1159580);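 further: tested at 20 µM; growth read once vehicle control cultures reached saturation at 30 °C; 1 = growth at the plate median or of vehicle wells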
Details: S. cerevisiae deletion strains, growth OD
[1] = locus YAR019C, strain CDC15, stronger effect = lower value
[2] = locus YBL105C, strain PKC1, stronger effect = lower value
[3] = locus YBR135W, strain CKS1, stronger effect = lower value
[4] = locus YBR136W, strain MEC1, stronger effect = lower value
[5] = locus YBR160W, strain CDC28, stronger effect = lower value
[6] = locus YDL017W, strain CDC7, stronger effect = lower value
[7] = locus YDL028C, strain MPS1, stronger effect = lower value
[8] = locus YDL101C, strain DUN1, stronger effect = lower value
[9] = locus YDL108W, strain KIN28, stronger effect = lower value
[10] = locus YDL132W, strain cdc53, stronger effect = lower value
[11] = locus YDL214C, strain PRR2, stronger effect = lower value
[12] = locus YDR052C, strain DBF4, stronger effect = lower value
[13] = locus YDR054C, strain cdc34, stronger effect = lower value
[14] = locus YDR226W, strain ADK1, stronger effect = lower value
[15] = locus YDR477W, strain SNF1, stronger effect = lower value
[16] = locus YER123W, strain YCK3, stronger effect = lower value
[17] = locus YER133W, strain GLC7, stronger effect = lower value
[18] = locus YFL009W, strain cdc4, stronger effect = lower value
[19] = locus YFL029C, strain CAK1, stronger effect = lower value
[20] = locus YFR003C, strain YPI1, stronger effect = lower value
[21] = locus YFR019W, strain FAB1, stronger effect = lower value
[22] = locus YFR028C, strain CDC14, stronger effect = lower value
[23] = locus YGR040W, strain KSS1, stronger effect = lower value
[24] = locus YGR052W, strain FMP48, stronger effect = lower value
[25] = locus YGR092W, strain DBF2, stronger effect = lower value
[26] = locus YHR030C, strain SLT2, stronger effect = lower value
[27] = locus YHR079C, strain IRE1, stronger effect = lower value
[28] = locus YHR082C, strain KSP1, stronger effect = lower value
[29] = locus YHR205W, strain SCH9, stronger effect = lower value
[30] = locus YIL147C, strain SLN1, stronger effect = lower value
[31] = locus YJL095W, strain BCK1, stronger effect = lower value
[32] = locus YJL157C, strain FAR1, stronger effect = lower value
[33] = locus YJR016C, strain ILV3, stronger effect = lower value
[34] = locus YJR066W, strain TOR1 (second series), stronger effect = lower value
[35] = locus YJR066W, strain TOR1, stronger effect = lower value
[36] = locus YKL048C, strain ELM1, stronger effect = lower value
[37] = locus YKL067W, strain YNK1, stronger effect = lower value
[38] = locus YKL101W, strain HSL1, stronger effect = lower value
[39] = locus YKL193C, strain SDS22, stronger effect = lower value
[40] = locus YKL203C, strain TOR2, stronger effect = lower value
[41] = locus YLR113W, strain HOG1, stronger effect = lower value
[42] = locus YLR133W, strain CKI1, stronger effect = lower value
[43] = locus YLR403W, strain SFP1, stronger effect = lower value
[44] = locus YML070W, strain DAK1, stronger effect = lower value
[45] = locus YMR001C, strain CDC5, stronger effect = lower value
[46] = locus YMR205C, strain PFK2 (second series), stronger effect = lower value
[47] = locus YMR277W, strain FCP1, stronger effect = lower value
[48] = locus YNL006W, strain LST8, stronger effect = lower value
[49] = locus YNL020C, strain ARK1, stronger effect = lower value
[50] = locus YNL161W, strain CBK1, stronger effect = lower value
[51] = locus YNL183C, strain NPR1, stronger effect = lower value
[52] = locus YNL207W, strain RIO2, stronger effect = lower value
[53] = locus YNL222W, strain SSU72, stronger effect = lower value
[54] = locus YNL307C, strain MCK1 (second series), stronger effect = lower value
[55] = locus YOL078W, strain AVO1, stronger effect = lower value
[56] = locus YOL136C, strain PFK27, stronger effect = lower value
[57] = locus YOR061W, strain CKA2, stronger effect = lower value
[58] = locus YOR119C, strain RIO1, stronger effect = lower value
[59] = locus YOR231W, strain MKK1, stronger effect = lower value
[60] = locus YOR329C, strain SCD5, stronger effect = lower value
[61] = locus YPL031C, strain PHO85, stronger effect = lower value
[62] = locus YPL153C, strain RAD53, stronger effect = lower value
[63] = locus YPL204W, strain HRR25, stronger effect = lower value
[64] = locus YPL209C, strain IPL1, stronger effect = lower value
[65] = locus YPL256C, strain CLN2, stronger effect = lower value
[66] = locus YPR025C, strain CCL1, stronger effect = lower value
[67] = locus YPR106W, strain ISR1, stronger effect = lower value
[68] = locus YPR111W, strain DBF20, stronger effect = lower value
[69] = strain NNK1, stronger effect = lower value
[70] = strain TSCII, stronger effect = lower value
[71] = locus YAL013W, strain DEP1, stronger effect = lower value
[72] = locus YBR229C, strain ROT2, stronger effect = lower value
[73] = locus YDR150W, strain NUM1, stronger effect = lower value
[74] = locus YEL061C, strain CIN8, stronger effect = lower value
[75] = locus YGR078C, strain PAC10, stronger effect = lower value
[76] = locus YGR229C, strain SMI1, stronger effect = lower value
[77] = locus YHR087W, strain rtc3, stronger effect = lower value
[78] = locus YJL187C, strain SWE1, stronger effect = lower value
[79] = locus YJR043C, strain POL32, stronger effect = lower value
[80] = locus YJR075W, strain HOC1, stronger effect = lower value
[81] = locus YLR039C, strain RIC1, stronger effect = lower value
[82] = locus YLR058C, strain SHM2 (second series), stronger effect = lower value
[83] = locus YLR085C, strain ARP6, stronger effect = lower value
[84] = locus YLR262C, strain YPT6, stronger effect = lower value
[85] = locus YML094W, strain GIM5, stronger effect = lower value
[86] = locus YMR219W, strain ESC1, stronger effect = lower value
[87] = locus YMR263W, strain SAP30, stronger effect = lower value
[88] = locus YNL128W, strain TEP1, stronger effect = lower value
[89] = locus YNL153C, strain GIM3, stronger effect = lower value
[90] = locus YNL298W, strain CLA4 (second series), stronger effect = lower value
[91] = locus YNL322C, strain KRE1, stronger effect = lower value
[92] = locus YNR030W, strain Alg12, stronger effect = lower value
[93] = locus YPL055C, strain LGE1, stronger effect = lower value
[94] = locus YPL241C, strain CIN2, stronger effect = lower value
[95] = locus YPR135W, strain CTF4, stronger effect = lower value
[96] = locus YDL134C, strain PPH21, stronger effect = lower value

Measured: normalized growth

COc1ccc(CC2CCC(=NOC(=O)c3ccc(C(C)(C)C)cc3)CC2)cc1 (stereo unspecified)
inactive: [1] 0.991 | [2] 1.01 | [3] 0.988 | [4] 0.985 | [5] 0.993 | [6] 0.982 | [7] 0.984 | [8] 0.977 | [9] 0.984 | [10] 0.977 | [11] 0.947 | [12] 0.975 | [13] 0.98 | [14] 0.979 | [15] 0.946 | [16] 0.927 | [17] 0.936 | [18] 0.969 | [19] 0.988 | [20] 0.983 | [21] 0.972 | [22] 0.975 | [23] 0.936 | [24] 0.958 | [25] 0.999 | [27] 0.999 | [28] 1.01 | [29] 0.999 | [30] 0.978 | [31] 0.952 | locus YJL128C, strain PBS2, stronger effect = lower value 0.993 | [32] 0.955 | [33] 0.99 | [34] 0.909 | [35] 1.06 | [36] 0.953 | [37] 0.951 | [38] 0.941 | [39] 0.987 | [40] 1.01 | [42] 0.961 | [43] 1.01 | [44] 0.93 | [45] 0.986 | [46] 0.959 | [47] 0.976 | [48] 1 | [49] 0.964 | [50] 0.994 | [51] 1.06 | [52] 0.973 | [53] 0.993 | [54] 0.94 | [55] 0.988 | [56] 0.956 | [57] 0.963 | [58] 1.02 | [59] 0.975 | [60] 0.998 | [61] 0.937 | [62] 0.924 | [63] 0.916 | [64] 0.988 | [65] 0.881 | [66] 0.999 | [67] 0.986 | [68] 0.98 | [69] 0.977 | [70] 0.978
active: [26] 0.828 | [41] 0.844

COc1ccc(CC2CCC(=NOC(=O)c3c(Cl)cccc3Cl)CC2)cc1 (stereo unspecified)
inactive: [1] 1.03 | [3] 1.04 | [4] 1.05 | [5] 1.05 | [6] 1.04 | [7] 1.04 | [8] 0.994 | [9] 1.04 | [10] 1.01 | [11] 0.948 | [12] 0.99 | [13] 1.02 | [14] 1.02 | [15] 0.956 | [16] 0.938 | [17] 0.949 | [18] 1.02 | [19] 1.03 | [20] 1.04 | [21] 0.971 | [22] 1 | [23] 0.957 | [24] 0.98 | [25] 1.01 | [27] 1 | [28] 1.03 | [29] 1 | [30] 1.04 | [31] 0.984 | [32] 0.962 | [33] 1.01 | [34] 0.928 | [35] 1.06 | [36] 0.976 | [37] 0.959 | [38] 0.966 | [39] 1.02 | [40] 1.01 | [42] 0.98 | [43] 1.01 | [44] 0.953 | [45] 1.03 | [46] 0.962 | [47] 1.02 | [48] 1.05 | [49] 0.977 | [50] 1.05 | [51] 1.05 | [52] 1.01 | [53] 1.06 | [54] 0.963 | [55] 1.03 | [56] 0.961 | [57] 0.971 | [58] 1.03 | [59] 1.02 | [60] 1.05 | [61] 0.952 | [62] 0.948 | [63] 0.929 | [64] 1.04 | [65] 0.941 | [67] 1.04 | [68] 1.04 | [69] 1.03 | [70] 1.02
active: [2] 1.06 [resistant] | [26] 0.829 | [41] 0.854 | [66] 1.06 [resistant]

COc1ccc(C(=O)C2CCNCC2)cc1
inactive: [71] 0.991 | [72] 0.974 | [8] 0.972 | [73] 1.03 | [74] 1.01 | [75] 0.99 | [76] 1.01 | [26] 1.06 | [77] 0.974 | [78] 1 | [79] 1.01 | [80] 1.01 | locus YKL190W, strain CNB1, stronger effect = lower value 1 | [81] 1 | [82] 0.988 | [83] 1.09 | [84] 0.998 | [85] 0.969 | [86] 0.998 | [87] 1.02 | [88] 0.983 | [89] 1.02 | [90] 0.998 | [91] 1 | [92] 1.01 | [93] 1.01 | [94] 1.07 | [95] 0.995

COc1ccc(OCC(N)=O)cc1
inactive: [71] 1.01 | [72] 1.02 | locus YCL061C, strain MRC1, stronger effect = lower value 1.01 | [8] 1.01 | [96] 1.01 | [73] 0.898 | [74] 1.03 | [75] 1.01 | [76] 1.01 | [26] 1.07 | [77] 1.01 | [78] 1.01 | [79] 1.02 | [80] 1.04 | [81] 1.02 | [82] 1.02 | [83] 1.05 | [84] 1.04 | [85] 1.02 | [86] 1.01 | [87] 0.996 | locus YMR307W, strain GAS1, stronger effect = lower value 1.07 | [88] 1.01 | [89] 1.01 | [90] 1.03 | [91] 1.03 | [92] 1.02 | locus YOL006C, strain TOP1, stronger effect = lower value 1.01 | [93] 1.01 | [94] 1.02 | [95] 1.04

COc1ccc2c(c1)CCCN2C(=O)NC(=O)c1c(F)cccc1Cl
inactive: [71] 1 | [72] 1.01 | [8] 1.04 | [96] 0.984 | [73] 1.07 | [74] 0.998 | [75] 1.02 | [26] 1.06 | [77] 0.95 | [79] 1.04 | [80] 0.997 | [81] 0.967 | [82] 0.975 | [83] 1 | [84] 0.925 | [85] 0.973 | [86] 0.997 | [87] 1.04 | [88] 1.01 | [89] 1.03 | [90] 1.03 | [91] 0.998 | [92] 1 | [93] 0.98 | [94] 1.02 | [95] 1.05

Source: PubChem BioAssay AID1159580 (chemical genetic matrix, 2015)
